# Publication PMC13083723 (Patterns, 2026)
# In all, about 5,400 compounds went through this assay and about 190 (3.5%) showed an effect of 50% or more. The sample as a whole holds a higher share of strong results than the screen did.
# System: Vero-E6
# Experiment: primary screen, phospholipidosis by LipidTOX staining; higher = more effect of the substance
# Settings: 10 µM
# Summary of the method: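 Single-concentration screen at 10 μM, with DMSO 0.1 v/v % and amiodarone 10 μM as controls. Read-out is LipidTOX Red phospholipid staining, which tolerates aldehyde fixation, in Vero-E6 cells.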
row,SMILES,result_ITMP [%]
1,CCOc1cc(N2CCC(O)CC2)ccc1Nc1ncc2c(n1)N(C)c1ccccc1C(=O)N2C,4.79
2,CCN(CCO)CCCC(C)Nc1ccnc2cc(Cl)ccc12 (stereo not shown),1.54
3,CCOc1cc2ncc(C#N)c(Nc3ccc(OCc4cccc(F)c4)c(Cl)c3)c2cc1NC(=O)/C=C/CN(C)C,-0.47
4,CCN(CC)CC1CCN(c2ncc3ncnc(Nc4ccc(F)c(Cl)c4)c3n2)CC1,97
5,C[C@@H]([C@H](C)O)[C@H](N)C(=O)O,0.75
6,C[C@]12CCC(=O)C=C1CC[C@@H]1[C@@H]2CC[C@@]2(C)[C@H]1CC[C@]2(O)C(=O)CO,-5.73
7,Cn1nccc1Nc1nccc(-c2ccn([C@H](CO)c3ccc(Cl)c(F)c3)c(=O)c2)n1 [R4A_0003897_001 / SPE_K86309810],-3.82
8,CN1CCC(=C2c3ccccc3CC(=O)c3sccc32)CC1,29
9,c1ccc(CC(c2ccccc2)N2CCCCC2)cc1 (racemic),6.03
10,CN1CCC(OC(c2ccccc2)c2ccccc2)CC1,26.1
11,CC(C)N1CCN(c2ccc(C(=O)c3c(-c4ccc(O)cc4)sc4cc(O)ccc34)cc2)CC1,-7.16
12,CC(C)CCN1c2nc(Nc3cc(F)c(O)c(F)c3)ncc2N(C)C(=O)C1C (stereo not shown),17.5
13,O=C(O)c1cnn(-c2nc3cc(Cl)c(OC(F)(F)F)cc3[nH]2)c1,-2.3
14,COc1ccc(-c2ccc3c(N4CCOCC4)nc(N4C[C@@H](C)O[C@@H](C)C4)nc3n2)cc1CO,1.47
15,CC(C)c1ccc(C(=O)c2cccs2)c(SCCCCCCCCN(C)C)n1,77
16,CC1CCC(O)C/C1=C\C=C1/CCCC2(C)C1CCC2C(C)/C=C/C(C)C(C)C (stereo not shown),0.34
17,CCOc1cc2ncc(C#N)c(Nc3ccc(OCc4ccccn4)c(Cl)c3)c2cc1NC(=O)/C=C/CN(C)C,0.53
18,Nc1nc(S)c2nc[nH]c2n1,26.6
19,CC1=CC(=O)[N-]S(=O)(=O)O1,-5.65
20,C[C@H](NC(=O)CCc1nc2ccccc2c(=O)[nH]1)c1ccccc1 [R4A_0003503_001 / SPE_A63444178],0.66
21,C=C1/C(=C\C=C2/CCC[C@]3(C)[C@@H]([C@H](C)/C=C/[C@H](C)C(C)(C)O)CC[C@@H]23)C[C@@H](O)C[C@@H]1O,-2.3
22,COc1cc(N2CCC(N3CCN(C)CC3)CC2)ccc1Nc1ncnc(Nc2ccccc2S(=O)(=O)C(C)C)n1,44.8
23,CN(C)CCC=C1c2ccccc2CCc2ccccc21,39.7
24,COc1ccc2cc(-c3[nH]c(-c4ccc(S(C)=O)cc4)nc3-c3ccncc3)ccc2c1 (stereo not shown),-3.68
25,CC(C)N(C[C@H]1O[C@@H](n2cnc3c(N)ncnc32)[C@H](O)[C@@H]1O)C1CC(CCc2nc3cc(C(C)(C)C)ccc3[nH]2)C1 (stereo partly shown),-3.75

row,SMILES,result_ITMP [%]
1,COc1cc(N2CCC(N3CCN(C)CC3)CC2)ccc1Nc1ncc(Cl)c(Nc2ccccc2S(=O)(=O)C(C)C)n1,-2.93
2,O=C(Nc1ccccc1)Nc1ccc(-c2ccc(C(=O)[C@@H]3CCC[C@H]3C(=O)O)cc2)cc1 [R4A_0000400_001 / SPE_K81614372],-1.59
3,CC[C@@H]1C(=O)N(C)c2cnc(Nc3ccc(C(=O)NC4CCN(C)CC4)cc3OC)nc2N1C1CCCC1,66.8
4,CC/C(=C(\c1ccc(O)cc1)c1ccc(OCCN(C)C)cc1)c1ccccc1,20.4
5,COc1cc(N2CCC(N(C)C)CC2)ccc1Nc1ncc(Cl)c(Nc2ccccc2P(C)(C)=O)n1,51.8
6,NC(=O)C1CCCc2c1[nH]c1ccc(Cl)cc21 (stereo not shown),-0.07
7,C[C@@H](Oc1cc(-c2cnn(C3CCNCC3)c2)cnc1N)c1c(Cl)ccc(F)c1Cl,75
8,CCN(CC)CCOc1ccccc1C(=O)CCc1ccccc1,30.6
9,O=C(O)CC/C=C\C[C@@H]1CO[C@H](c2ccccc2Cl)O[C@@H]1c1ccccc1O (racemic),-1.11
10,C[C@@H](O[C@H]1OCCN(Cc2nn[nH]c2CN(C)C)[C@H]1c1ccc(F)cc1)c1cc(C(F)(F)F)cc(C(F)(F)F)c1,71.2
11,CCN(CCO)CCCOc1ccc2c(Nc3cc(CC(=O)Nc4cccc(F)c4)n[nH]3)ncnc2c1,-2.36
12,O=S(=O)(NCCNC/C=C/c1ccc(Br)cc1)c1cccc2cnccc12,60.8
13,O=C([O-])c1ccccc1-c1c2cc(I)c(=O)c(I)c-2oc2c(I)c([O-])c(I)cc12,7.91
14,CN[C@@H]1Cc2cccc3nc(O)n(c23)C1,5.61
15,C[C@]12CC[C@H](O)CC1=CCC1C2CC[C@]2(C)C(=O)CC[C@@H]12 (stereo partly shown),13.7
16,CN(C)CC/C=C1/c2ccccc2COc2ccccc21,41.1
17,Clc1ccc2c(c1)N=C(N1CCNCC1)c1ccccc1N2,77.7
18,COc1cc(NC(C)CCCN)c2ncccc2c1 (stereo not shown),1.37
19,Nc1ncnc2c1nc(Br)n2[C@@H]1O[C@@H]2COP(=O)([O-])O[C@H]2[C@H]1O,15.8
20,CC(=O)NCCCS(=O)(=O)[O-],7.64
21,CCC(C)CNCC(=O)N1CCc2sccc2C1COc1cccc(C)c1 (stereo not shown),57.8
22,c1ccc(CCCN2CCN(CCOC(c3ccccc3)c3ccccc3)CC2)cc1,15
23,C[C@@H]1N=C(N)NC(N(C)C)=N1,-2.11
24,C#C[C@]1(OC(C)=O)CCC2C3CCC4=C/C(=N/O)CCC4C3CC[C@@]21CC (stereo partly shown),1.9
25,COc1cc(N)c(Cl)cc1C(=O)NC1CN2CCC1CC2 (stereo not shown),-9.6

row,SMILES,result_ITMP [%]
1,Cc1ccc(C(=O)C(C)CN2CCCCC2)cc1 (stereo not shown),-4.52
2,CCOC(=O)[C@H](C)C[C@@H](Cc1ccc(-c2ccccc2)cc1)NC(=O)CCC(=O)[O-],0.47
3,CCOc1ccc(-c2nc(-c3cccc4c3CCC4NCCO)no2)cc1OCC (stereo not shown),108
4,CCN(CC)CCCCNc1ncc2cc(-c3cc(OC)cc(OC)c3)c(NC(=O)NC(C)(C)C)nc2n1,90.1
5,COc1cc2c3cc1Oc1cc(ccc1O)C[C@@H]1c4c(cc(OC)c(O)c4Oc4ccc(cc4)C[C@@H]3N(C)CC2)CC[N+]1(C)C,-3.39
6,Cc1cc(Nc2ncc(Cl)c(Nc3ccccc3S(=O)(=O)C(C)C)n2)c(OC(C)C)cc1C1CCNCC1,50.9
7,CSc1ccc2c(c1)C(N1CCN(C)CC1)Cc1ccccc1S2 (stereo not shown),79.9
8,O=C(NC1CCN(CCc2c[nH]c3ccccc23)CC1)c1ccccc1,6.62
9,CCCCCCCC/C=C\CCCCCCCC(=O)N[C@@H](CO)Cc1ccc(O)cc1,-1.63
10,Cc1cccc(-c2nc(C(C)(C)C)[nH]c2-c2ccc3nccnc3c2)n1,-5.96
11,C[C@@]12C[C@@]3(O)O[C@@H](O1)[C@]1(COC(=O)c4ccccc4)[C@H]3C[C@@]12O[C@@H]1O[C@H](CO)[C@@H](O)[C@H](O)[C@H]1O,-5.49
12,C[C@]12CCC(=O)C=C1CCC1C2CC[C@@]2(C)C1CC[C@@H]2O (stereo partly shown),2.46
13,CC[C@@]1(C2O[C@@H](C3O[C@@](O)(CO)[C@H](C)C[C@@H]3C)C[C@@H]2C)CC[C@H]([C@]2(C)CCC3(C[C@H](O)[C@@H](C)[C@@H]([C@H](C)[C@@H](OC)[C@H](C)C(=O)[O-])O3)O2)O1 (stereo partly shown),-2.43
14,CC[C@@H]1C(=O)N(C)c2cnc(Nc3ccc(C(=O)N[C@H]4CC[C@H](N5CCN(CC6CC6)CC5)CC4)cc3OC)nc2N1C(C)C,81.5
15,COc1cccc(CN2C[Si](C)(C)O[Si](C)(C)C2)c1,-1.81
16,CNc1ncc2cc(-c3cc(NC(=O)NCCC(C)(C)C)c(F)cc3C)c(C)nc2n1,-7.16
17,c1ccc(CN(CC2=NCCN2)c2ccccc2)cc1,16.9
18,O=S(=O)([O-])CCSSCCS(=O)(=O)[O-],-11.7
19,c1ccc2c(Cc3c[nH]c4ccccc34)c[nH]c2c1,-4.8
20,CCNC(=O)c1noc(-c2cc(C(C)C)c(O)cc2O)c1-c1ccc(CN2CCOCC2)cc1,-0.23
21,C[C@]12CCC(=O)C[C@@H]1CC[C@@H]1[C@@H]2CC[C@]2(C)C=CC[C@@H]12,-0.52
22,C[C@@]1(O)[C@H](O)[C@@H](CO)O[C@H]1n1cnc2c(O)nc(N)nc21,7.18
23,CN1CCN(c2ccc(OC(F)(F)F)c(Nc3ncc4c(n3)-c3c(c(C(N)=O)nn3CCO)CC4)c2)CC1,-0.49
